Experimental data taken from ChEMBL document CHEMBL4513216, “Probing the Open Global Health Chemical Diversity Library for Multistage-Active Starting Points for Next-Generation Antimalarials” (ACS Infect Dis, 2020).
Among all 69,000 compounds or so, about 8,600 (12%) showed an effect of 50% or more. For the sample, strong results were picked, then their nearest neighbours and some compounds at random.

Each compound was assayed on Plasmodium berghei (assay: Screen against P. berghei liver stage (PbLuc), transformed with Luciferase, at 10uM). Conditions: tested at 10 uM.
Format: functional, HepG2
For `CCc1nc(C2CCCN2CC(=O)NCCc2ccsc2)no1` (centres undefined), the INHIBITION was 25.6%.
In the case of `COCCc1ncc(CN2CCC3(CCCN(CC4CC4)C3)C2)cn1` (centres undefined), the INHIBITION was 46.6%.
`CN1CC[C@]2(CN(CC3CC3)C[C@H]2c2ccccc2)C1=O` showed an INHIBITION of 52.4%.
For `CC(=O)N1N=C(c2cccs2)OC1C(=O)NCc1ccc(C)o1` (centres undefined), the INHIBITION was 53%.
Work on `Cc1noc(CNC(=O)NCC2(C)CCCc3ccccc32)n1` (centres undefined) yielded an INHIBITION of 6.29%.
Work on `COc1ccc(-c2ccc(C(=O)N3CCOCC3CC(N)=O)o2)cc1` (centres undefined) yielded an INHIBITION of -71.5%.
`CCc1ccc(C(=O)N2CCCCC2Cn2cccn2)o1` (centres undefined) showed an INHIBITION of -2.35%.
For `COc1ccc(C2=CCN(C(=O)C3CC(=O)N(C4CC4)C3)CC2)cc1` (centres undefined), the INHIBITION was 40.3%.
Work on `CCCC1c2cccn2CCN1C(=O)Cn1cnc2sc(C)cc2c1=O` (centres undefined) yielded an INHIBITION of 11.35%.
Compound `CC(C)CN1CCC2(CCN(Cc3ccoc3)CC2)C1=O` has an INHIBITION of 50.7%.
`CC(=O)N1CCC2(CC1)CCN(C(=O)c1ccc(F)c(C(F)(F)F)c1)C2` showed an INHIBITION of 12.4%.
`COCc1nn(C(C)C)c2c1CCN(Cc1ccoc1)C2` showed an INHIBITION of -76.7%.
`Cc1ccc2nc(CN3CCC(O)(CN4CCCC4)CC3)cc(O)c2c1` was tested, and the INHIBITION was 69.3%.
With `CN1CCN(Cc2cn3c(n2)CN(Cc2cccc(F)c2)CC3)CC1` the INHIBITION was 27.6%.
In the case of `Fc1ccc(-c2noc(CN3CCC(c4cc[nH]n4)CC3)n2)cc1`, the INHIBITION was 34.6%.
`COc1ccccc1CC(=O)N1CCC(NCc2ccncc2)CC1` showed an INHIBITION of 22.275%.
For `COc1ccccc1CNC(=O)CS(=O)(=O)Cc1ccccc1`, the INHIBITION was 29.8%.
Work on `COc1cccc(F)c1CN1CCC(c2nc(C)cc(C)n2)C1` (centres undefined) yielded an INHIBITION of 43.45%.
`Cc1nc(-c2ccccc2)ccc1C(=O)N1CCN(CCO)CC1` showed an INHIBITION of 71.2%.
Compound `O=C(c1ccnc(-n2ccnc2)c1)N1CCCC(n2ccnc2)C1` (centres undefined) has an INHIBITION of 25.1%.
In the case of `CCN1CCC(CNC(=O)C2(c3cccc(C)c3)CC2)C1` (centres undefined), the INHIBITION was 37%.
With `CCNC(=O)N1CCC(NC(=O)NCCc2cc(F)cc(F)c2)C1` (centres undefined) the INHIBITION was 57.3%.
`CC(=O)Nc1nc(C(=O)N2CCCC(n3nc(C)cc3C)C2)cs1` (centres undefined) gave an INHIBITION of 57.8%.
Compound `CCN1CCN(C2CCN(Cc3nc(-c4ccoc4)no3)CC2)C1=O` has an INHIBITION of 26.3%.
`O=c1cc2c(nn1CN1CCC(c3ccccc3)CC1)CCC2` gave an INHIBITION of 33.6%.
For `CC(=O)N1CCN(Cc2c(C)sc3ccccc23)CC(O)C1` (centres undefined), the INHIBITION was 35.4%.
Compound `CCOc1cc(C)nc(N2CCN(C(=O)C(C)NC(C)=O)CC2)n1` (centres undefined) has an INHIBITION of 60.5%.
`O=C(CSc1nc2c(cnn2CCO)c(=O)[nH]1)NC1CCCCC1` was tested, and the INHIBITION was 39.2%.
With `Cc1nc2cc(F)ccc2cc1C(=O)N1CCN(CC(C)O)CC1` (centres undefined) the INHIBITION was -11.5%.
`Cc1cc(=O)n2ncnc2n1CC(O)c1cc(Cl)ccc1Cl` (centres undefined) showed an INHIBITION of 29.8%.
With `CNC(=O)[C@@H]1COC[C@H]2CN(C(=O)c3ccc(C)c(F)c3)C[C@H]21` the INHIBITION was 31.9%.
Work on `CCOc1ccc(C(=O)N2CCN(c3nccn3C)CC2)cc1` yielded an INHIBITION of 14.3%.
`CCS(=O)(=O)N1Cc2ccnn2CC(c2nc(C)no2)C1` (centres undefined) was tested, and the INHIBITION was -5.63%.
For `O[C@H]1CN(Cc2ccc3c(c2)OCCO3)CC[C@@]12CCCO2`, the INHIBITION was 19.6%.
With `O=C(NCc1ccccc1CN1CCC(O)CC1)Nc1ccncc1` the INHIBITION was -8.19%.
Work on `CC(=O)c1cccc(NC(=O)COc2c(C)n(C)ccc2=O)c1` yielded an INHIBITION of -19%.
Work on `c1cncc(OC[C@@H]2CCC[C@@]23CNCCO3)c1` yielded an INHIBITION of -2.27%.
For `CN1C(=O)C[C@H]2[C@H]1CCN2Cc1cccc(C#N)c1`, the INHIBITION was 7.77%.
Compound `CCN(CC)S(=O)(=O)N1C[C@H]2CC[C@@H](C1)N(Cc1cscn1)C2=O` has an INHIBITION of 51.1%.
`Cc1noc(CC2CCN(Cc3ccc(CCC(C)(C)O)cc3)CC2)n1` was tested, and the INHIBITION was 40.2%.
For `O=C(NCC1CCN(CCc2ccccc2)C1)c1cc(Cl)c[nH]1` (centres undefined), the INHIBITION was 72.3%.
In the case of `O=C(CCc1ccc(F)cc1)NCc1ccnc(NC2CC2)c1`, the INHIBITION was 53.3%.
Work on `COc1cccc2c1ccn2CCC(=O)N1CCC(C(=O)O)CC1` yielded an INHIBITION of 25.1%.
Work on `Cc1ncccc1O[C@H]1CCN(C(=O)Cc2cccs2)CC[C@@H]1O` yielded an INHIBITION of 42.9%.
In the case of `CCc1nncn1CCNC(=O)N1CCCC(Cc2nccn2C)C1` (centres undefined), the INHIBITION was 17.6%.
`Cc1ccc(C)n1C(C)C(=O)N1CCCN(Cc2cscn2)CC1` (centres undefined) gave an INHIBITION of 26.55%.
In the case of `CCc1cnc(C)nc1N(C)CCCc1cnn(C)c1`, the INHIBITION was 8.31%.
In the case of `Cc1cc(NC(=O)NCC(C)N2CCOCC2)n(C)n1` (centres undefined), the INHIBITION was -17%.
For `Cn1c(N)c2c(=O)n(C)c(-c3ccc(Cl)cc3)cc2c(C#N)c1=O`, the INHIBITION was -26.3%.
`CCc1ccc(S(=O)(=O)Nc2ccc(F)cc2C(=O)O)s1` was tested, and the INHIBITION was 5.605%.
In the case of `CCN(Cc1nc(COC)no1)C(=O)CCn1c(C)cc2ccccc21`, the INHIBITION was 36.7%.
For `Cc1cccc(CN2C[C@@H]3CN(C(=O)c4ccnnc4)C[C@@H]3C2=O)c1`, the INHIBITION was 4.61%.
Compound `COc1cccc(CN2CCC3(CC2)CCN(c2ncc(F)cn2)C3)c1` has an INHIBITION of 40.8%.
In the case of `CSc1ccc(-c2cc(CN)nc3ccnn23)cc1`, the INHIBITION was 13%.
`CN1CCN(C=C2N=C(c3cc(-c4ccc(F)cc4)n[nH]3)ON2)CC1` was tested, and the INHIBITION was 50.5%.
`CNC(=O)[C@@H]1C[C@H](n2cc(-c3ccc(CN4CC=CC4)cc3)nn2)CN1` gave an INHIBITION of 41.2%.
`COCCNc1c(-c2ccc(Cl)cc2)c(=O)c1=O` gave an INHIBITION of 24.5%.
For `CCOCC1CN(C(=O)c2cnccn2)Cc2cnn(CC3CC3)c21` (centres undefined), the INHIBITION was 6.6%.
Compound `Cc1cncc(NC(=O)c2ccc(CN3CCC(CO)CC3)cc2)c1` has an INHIBITION of -12.4%.
`Cc1ccc2nc(C)cc(NCCNS(=O)(=O)c3cn(C)nc3C)c2c1` was tested, and the INHIBITION was 55.5%.
In the case of `CCc1n[nH]c(C2CN(Cc3nnc(C4CC4)o3)CCO2)n1` (centres undefined), the INHIBITION was 13.3%.
For `O=S(=O)(N1CCCCCC1)N1CCc2sccc2C1`, the INHIBITION was 20.8%.
`CC[C@H]1COCCN1C(=O)CCCn1nnc(-c2ccc(F)cc2)n1` gave an INHIBITION of 35%.
In the case of `Cc1ccccc1OCCCNC(=O)C1(C)CC(=O)N2C=CC=CC2=N1` (centres undefined), the INHIBITION was 9.63%.
